Screening data from PubChem BioAssay.
Compounds with a hit are over-represented: about 7.4% of the library has one in this group of screens.
D1 mod = allosterically modulates the human D1 dopamine receptor; P21728; HEK293 D1, CRE-luciferase, dopamine EC30 potentiation; actives deviate in either direction; B-score at 10 µM; 58,000 compounds, 5.9% hits; AID 641;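 active = luminescence count or its row- and column-corrected plate score outside the 99.7% band of the plate's sample wells, on either side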
M1 ag = agonists of M1 muscarinic receptor | CHO-M1 cells, Fluo-4 calcium fluorescence, agonist mode; hits give high values | B-score at 10 µM | 64,000 compounds, 3% hits;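 active = fluorescence rise, raw or as B-score row- and column-corrected plate score, outside the 99.7% band of its plate's samples, either direction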
M1 antagonist = M1 muscarinic receptor (rat) antagonism. P08482. CHO-M1 cells, Fluo-4 calcium, ACh EC80 antagonist mode; hits give low values. B-score at 10 µM. 64,000 compounds, 3.4% hits. AID 628;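 active = calcium fluorescence response, raw or row-and-column corrected B-score, differing from the plate sample mean either way at a set confidence level, mostly lower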
DAT uptake mod = changed human dopamine transporter uptake under cocaine IC80; Q01959; LLC-PK1 hDAT cells, [14C]-dopamine uptake with cocaine IC80; actives deviate in either direction; B-score at 10 µM; 110,000 compounds, 1.3% hits; AID 449768;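 active = Z score or B-score, a plate-position-corrected score, falls beyond the plate's 99.7% confidence bounds, in either direction; inactive = both scores lie inside the 99.7% bounds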;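 also: scored against the spread of the other compound wells on the same plate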
Target sequence (Q01959 whole entry, looked up): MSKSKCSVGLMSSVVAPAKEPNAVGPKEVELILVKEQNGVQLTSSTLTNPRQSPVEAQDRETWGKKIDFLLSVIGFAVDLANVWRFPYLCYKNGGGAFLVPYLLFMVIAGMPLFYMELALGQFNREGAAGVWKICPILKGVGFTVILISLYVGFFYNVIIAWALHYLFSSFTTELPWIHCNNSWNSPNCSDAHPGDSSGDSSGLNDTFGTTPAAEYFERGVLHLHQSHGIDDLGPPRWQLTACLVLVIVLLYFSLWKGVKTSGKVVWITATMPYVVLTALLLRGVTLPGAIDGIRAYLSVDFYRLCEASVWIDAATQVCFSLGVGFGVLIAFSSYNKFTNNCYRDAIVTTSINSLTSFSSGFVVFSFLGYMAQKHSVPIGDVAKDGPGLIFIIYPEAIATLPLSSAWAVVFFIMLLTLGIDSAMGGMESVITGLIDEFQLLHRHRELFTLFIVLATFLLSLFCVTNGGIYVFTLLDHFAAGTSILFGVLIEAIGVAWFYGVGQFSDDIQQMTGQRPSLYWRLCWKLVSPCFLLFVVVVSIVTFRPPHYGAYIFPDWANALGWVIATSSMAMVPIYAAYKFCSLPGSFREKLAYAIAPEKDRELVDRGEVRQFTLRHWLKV
FXIa mix inh = inhibitors of human coagulation factor XIa, pooled mixtures; 62,000 compounds, 0.19% hits; P03951; inhibition, % at 5 µM; purified FXIa, fluorogenic substrate;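 also: each value is inhibition by a whole ten-compound pool holding the compound; 0% = enzyme with no mixture and 100% = wells lacking enzyme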
FXIIa inh mix = blocks human factor XIIa in pooled compound mixtures. P00748. purified FXIIa, fluorogenic substrate. inhibition, % at 5 µM. 62,000 compounds, 0.2% hits;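 also: 0% = enzyme without compound and 100% = no enzyme blank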
M1 antag conf = confirmation of rat M1 muscarinic receptor antagonists; 1,700 compounds, 43% hits; CHO-M1 cells, Fluo-4 calcium, ACh EC80 antagonism; hits give low values; shares compounds with M1 antagonist; calcium response (max-min fluorescence) at 10 µM;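 active = calcium response below the same-plate mean of wells given acetylcholine alone at its 80%-effect dose, minus 3 SD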;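 also: raw fluorescence intensity difference in arbitrary instrument units and not normalized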
mGluR4 antag = selectivity test for M1 antagonists: human mGluR4 receptor. shares compounds with M1 antagonist. CHO-mGluR4 calcium flux, Fluo-4 fluorescence, glutamate EC80; hits give low values. fluorescence response (max-min) at 10 µM. 1,700 compounds, 0.9% hits. AID 678;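 active = fluorescence response below the plate's average for near-maximal glutamate wells, less 3 SD of those wells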;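 also: raw unnormalized fluorescence span taken in the window right after glutamate addition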
* hit, by the source's call; nt = no result given. Rule as the data show it, unless noted: active = inhibition above about 20% (passing the limit was not always enough); inactive = the rest.

SMILES | D1 mod | M1 ag | M1 antagonist | DAT uptake mod | FXIa mix inh | FXIIa inh mix | M1 antag conf | mGluR4 antag
Nc1nnc(SCc2ccc(Cl)cc2)s1 | nt | nt | nt | -0.71 | nt | nt | nt | nt
COc1cc2nc3c4ccccc4n(CC#N)c3nc2cc1OC | 2.1 | -0.4 | 0.81 | 0.14 | 10 | 1 | nt | nt
CCN(CCNC(=O)C1CCN(c2nnc(-n3cccc3)s2)CC1)c1ccccc1 | -1.2 | -0.43 | -0.83* | 0.85 | 5 | 4 | 630 | 192
COc1ccccc1-n1c(C)nnc1SCC(N)=O | -0.25 | 0.2 | -4.3* | -0.1 | 6 | 7 | 486 | 233
CCc1ccc(Cn2nnc(C(=O)Nc3ccc(OC)cc3OC)c2N)cc1 | 0.042 | 0.012 | -0.85 | 0.052 | 8 | -18 | nt | nt
COc1cccc(-c2cc(C(=O)N3CCN(c4ncccn4)CC3)c3ccccc3n2)c1 | 0.072 | 3.1 | -1.9 | nt | -4 | 0 | nt | nt
CCC(=O)Nc1cc2c(cc1C(C)=O)OCCO2 | 0.91 | -0.54 | 0.74 | 0.37 | 7 | 4 | nt | nt
CCOc1cc(C)nc(N2CCN(C3CCCCC3)CC2)n1 | -0.26 | 0.18 | -3.3* | 0.021 | -16 | -4 | 444* | 253
CCOC(=O)N1CCN(C(=O)CN(c2ccc(OC)c(OC)c2)S(C)(=O)=O)CC1 | nt | nt | nt | -0.17 | nt | nt | nt | nt
O=c1ccc2cc3c([nH]c4ccc(Br)cc43)oc-2c1O | 0.51 | 0.23 | -1.4* | 0.85 | -6 | 5 | 629 | 227
CCOC(=O)c1ccc(COC(=O)c2cc3ccccc3oc2=O)o1 | 1.4 | 0.083 | -2.4* | 0.47 | 2 | -10 | 473* | 206
COCCn1c(Sc2ccc(C)cc2)nc2c1c(=O)[nH]c(=O)n2C | 1.6 | -1.1 | 0.18 | 0.28 | 7 | 1 | nt | nt
COc1ccccc1NC(=O)CSc1nc(O)c(Cc2ccccc2)c(=O)[nH]1 | nt | nt | nt | 0.24 | nt | nt | nt | nt
Cc1ccc(SCc2[nH]nc3c2C2(C(=O)Nc4ccc(F)cc42)C(C#N)=C(N)O3)cc1 (configuration not stated) | nt | nt | nt | -0.78 | nt | nt | nt | nt
O=C(c1ccccc1F)N1CCN(c2cccc(C(F)(F)F)c2)CC1 | -0.13 | 0.028 | -2.9* | -0.042 | 7 | -1 | 566 | 258
C=C(C)COc1ccc2c(C)c(CC(=O)OC)c(=O)oc2c1C | 0.3 | -1.2 | -2* | -0.86 | 2 | 0 | 641 | 225
CCOC(=O)C1=C(C)C(c2ccccc2)NC(=S)N1 (configuration not stated) | nt | nt | nt | 0.29 | nt | nt | nt | nt
Nc1c(C(=O)NCCc2ccccc2)nnn1Cc1ccccc1 | 0.81 | 0.45 | 0.77 | 0.23 | -6 | -1 | nt | nt
O=C(CSc1nc2cccnc2n1Cc1ccccc1)N1CCCC1 | nt | nt | nt | 0.3 | nt | nt | nt | nt
O=C(NC(=O)c1ccccc1)NC1(C(F)(F)F)OCCO1 | -0.25 | 0.22 | -19* | 0.15 | 2 | 22 | 695 | 181
Cc1ccccc1OCC(=O)OC(C)CN1CCN(C)CC1 (configuration not stated) | -0.035 | 0.32 | -5.5* | -0.31 | 4 | 7 | 641 | 246
CCC(Sc1nc2c(cnn2-c2ccccc2)c(=O)[nH]1)C(=O)OC (configuration not stated) | -1.4 | -0.23 | -2.4* | -0.19 | 28 | 3 | 546 | 249
Cc1cc2nnc(SC3CCOC3=O)n2c2ccccc12 (configuration not stated) | -0.38 | 0.0075 | 0.39 | -0.17 | nt | nt | nt | nt
Cc1ccccc1C(=O)N1CCC(C(=O)Nc2ccc(F)cc2)CC1 | 0.37 | 0.19 | -4.3* | 0.46 | 4 | 0 | 502 | 184
CN1CCN(S(=O)(=O)c2ccc(NC(=O)c3cccc(S(=O)(=O)N4CCCC4)c3)cc2)CC1 | 0.8 | -0.36 | -16* | 0.16 | 8 | 5 | 43* | 210
SMILES | D1 mod | M1 ag | M1 antagonist | DAT uptake mod | FXIa mix inh | FXIIa inh mix | M1 antag conf | mGluR4 antag
Cc1ccccc1-c1cc(C(=O)n2cccn2)c2cc(Cl)ccc2n1 | nt | nt | nt | 0.74 | nt | nt | nt | nt
COc1ccc(CNC(=O)CN(Cc2ccccc2)C(=O)c2csnn2)cc1 | nt | nt | nt | 0.92 | nt | nt | nt | nt
O=C(NCCN1CCCCCC1)C1CCN(S(=O)(=O)N2CCOCC2)CC1 | -1.3 | -0.086 | -5.2* | -0.41 | 0 | 3 | 608 | 239
CN(C)c1ccc(CNC(=O)CN(C)S(=O)(=O)c2cccc3cccnc23)cc1 | -0.44 | -0.19 | 0.54 | 1.6 | -4 | -2 | nt | nt
CC(C)OCCCNC(=O)CCSc1ccc(Cl)cc1 | nt | nt | nt | -0.049 | nt | nt | nt | nt
c1ccc(CNc2ccc3c(c2)ncn3C2CCCCC2)nc1 | -0.52 | 0.82 | -4.9* | 0.88 | 4 | 11 | 622 | 251
COCCNC(=O)c1c(CSc2ccccc2)noc1C(=O)NCc1ccccc1 | nt | nt | nt | 0.46 | nt | nt | nt | nt
CCn1cc(C(=O)NCCCN2CC(C)CC(C)C2)c2cc(OC)c(OC)cc2c1=O (configuration not stated) | nt | -0.65 | -1.8* | -0.23 | -28 | -20 | 595 | 196
c1ccc(CNc2nc(N3CCOCC3)nc(N3CCOCC3)n2)cc1 | nt | nt | nt | 0.53 | nt | nt | nt | nt
Brc1cccc(-c2cnc3n2CCCCC3)c1 | -3.3* | -0.59 | -12* | -1.3 | 6 | 15 | 81* | 177
O=C(Cn1c(=O)oc2cc(S(=O)(=O)N3CCc4ccccc43)ccc21)NC1CCCC1 | 0.015 | 0.06 | -4.3* | -0.027 | 4 | -7 | 503* | 186
CS(=O)(=O)N(CC(=O)N1CCC(C(N)=O)CC1)C1CCCCC1 | -1.4 | 1.1 | -0.35 | 0.15 | 2 | 5 | nt | nt
CCCc1[nH]nc2c1C(c1ccncc1)C(C#N)=C(N)O2 (configuration not stated) | -0.78 | 0.096 | -3.7* | 1 | 4 | 1 | 590 | 227
COc1ccc(N2C(=O)C3CCCN3C2c2cc(OC)c(OC)c(OC)c2)cc1 (configuration not stated) | -0.35 | 0.21 | -2.1* | 1.3 | -9 | -20 | 645 | 216
N#Cc1nc(COc2ccc(-c3ccccc3)cc2)oc1NCCCN1CCOCC1 | -1.3 | -1.2 | -3* | 1.9 | 9 | 3 | 545 | 237
CC(C)(C)CN1C(N)=NC[C@@H]1c1ccccc1 | nt | nt | nt | 0.14 | nt | nt | nt | nt
CN1CCN(C(=O)CN(Cc2ccc(Cl)cc2)S(C)(=O)=O)CC1 | -0.13 | 0.58 | -2.5* | 0.87 | -16 | -1 | 538 | 211
COc1cc(/C=N/NC(=O)c2ccncc2)ccc1OC(=O)c1ccc([N+](=O)[O-])cc1 | nt | nt | nt | -0.7 | nt | nt | nt | nt
